The text below walks through data of PubChem BioAssay AID1347423 (Functional Genomics Laboratory (NCATS/FGL), 2020).

Among all 52,000 sequences or so, about 210 (0.4%) were called active. This excerpt belongs to a sample that is enriched for actives. Values without a mark were called inactive.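 The calls were made as follows: active = gene whose silencing raises cell survival under the drug, median off-target-corrected z-score across its silencing RNAs 2 or more; inactive = the rest.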

This test is described as follows: Resistance to Poly (ADP-Ribose) Polymerase inhibitor: Gene Identification via Genome-wide siRNA Screen. The note with it: mouse BRCA2 R2336H ES cells, olaparib, CellTiter-Glo viability; hits give high values. In short, it runs like this: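 Genome-wide siRNA screen (3 siRNAs/gene, 20 nM) in mouse ES cells carrying hypomorphic BRCA2 R2336H; olaparib 500 nM added 48 h post-transfection, CellTiter-Glo viability 72 h later. Normalized to plate-median negative control; MAD z-scores, gene median, seed-adjusted.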
Turning to “CCUCAAUUGCAUGUGACCUTT against Itgb1bp1”, the z-score is -0.642. Then GGUAUCAAGUGCAGAAUGUTT against Slc37a1, with 1.99 (active).

Take “GGUUGACACAGAUGAAGAGTT against Rdh9”: the z-score was -0.356.

“GCUUGUCUCACACAGCUCUTT against Olfr401”: the z-score was -0.379. Then GGGAAUCGGCCUGAAGAAATT against Arl6ip5, with -0.707; and “GGACUUAGACAUCCACCUCTT against 1700034O15Rik”, with -0.799. For GGAUUUGGCCAACUCACCCTT against Acpp the value was 0.16 (active); for GGAAAAAUGGGAGUUUGAATT against 4932423M01Rik, -0.322; for GCAUCGUUACAGGACUUUATT against Enpp1, -0.601.

For “GGCACAGAAAUUAUGUUCUTT against 1810012H11Rik”, the z-score is -0.685. On to GGACUUUUAUUUUGUUAGCTT against Pacsin2, for which the z-score is 3.01 (active). Then GCCUUACUCUCUCAGUCCUTT against D930018N13, with -1.82.

As for “GGUUAUCACUCCUCAACAATT against Foxp1”, the z-score is -0.826.

Turning to “GGCAGUGGCUUGGAUAAAUTT against 5730457F11Rik”, the z-score is 2.83 (active). Then GGAGCUCAGAUGCAAUGAGTT against Zfp393, with -0.714. “GCCACCUCAAUGAAAGGAGTT against Slc23a1”: the z-score was 0.609. Then GGCUUAUCAGUCCAUGAAGTT against BC022224, with 1.93; and “GCGGGCAAUGCCUUAAAAGTT against D16Ertd607e”, with 0.194.

In the case of GGCUAGAGACUUGGUUUUUTT against E430025L02Rik, the z-score was 1.23. For GGACAAGGAUAGUAGUAAGTT against Adprt1, the z-score was 3.83 (active). With “GGUCUACGAGUUUAUUGCUTT against Phc1”, the z-score was 0.722. Then CCCACUUAUAUAUGUAGUUTT against 2410187C16Rik, with -0.391; and GUAUCAUACAAUGAUGUCCTT against Olfr176, with 0.628. Regarding GGUGACAAUAAAAUGGUGATT against Fabp1, the z-score was 0.496. On to GGAUGGUCAUAAGGAUCAATT against Gpr128, for which the z-score was 2.66 (active). Regarding “CCAUGAUGAUAAUCUGAAUTT against B930090D16Rik”, the z-score is 0.709. For CGUGCUUAAGAGUCCACUATT against H3f3a, the z-score is -1.43.

Take GGAUCCCACACUUUUCUGATT against Rxra: the z-score is 1.02. Then GGAAUUUUUGGACAAAGUATT against Grid2, with -3.07 (active); and “CCAAUCUCUACCGUCUCCUTT against Camp”, with -0.0705. Then GGAAUGUGUUAUGGUGAUUTT against Mgl2, with -0.346; and GGCAUUCAAAAGGUAAAAUTT against Grid2, with 2.35 (active); and “GGAAAAGUCCUGUAAAAUUTT against Dmrta1”, with 0.431. With GGAGAAGGAGGUGAUAAUGTT against Sart1, the z-score is 0.088. For GGGAGAGUCAAAAAAAGAUTT against Khdrbs1 the value was 2.83 (active); for GGACAAAGAAGACUCCCGATT against Dpf2, 0.386; for CCACUUUUAAAGGAAUGUGTT against Ncoa1, -0.0128.

As for GGUAACUGAGAAAACCAGATT against Adam29, the z-score is 1.12 (active).

For the sequence GGUGAUAGUCCACGAGGUUTT against Mbc2, the z-score is -1.31. Take GGAGAUAAAGUCUUAUCACTT against 9130017N09Rik: the z-score was 0.803. Turning to GGCAUCCGUGUGUCUCUAGTT against 5730457F11Rik, the z-score was -2.13 (active). With CGAAGUUCAUUCCUGUCUATT against Myf6, the z-score is -0.688. For the sequence CCAACUCUGUUACAUUAUGTT against Fshprh1, the z-score is 0.377.

For “GGAGCAACAGCCAAAUACCTT against 1700001F22Rik”, the z-score is 0.124. Consider “GCAGGGACCGUCUAUAACUTT against Ptprb”, for which the z-score was -0.654. As to GCAAGCAGAUCUGAUAUCATT against 2700050F09Rik, the z-score was 4.76 (active). For CCUCAAGAGAGCUACCGCATT against 1700018C11Rik the value was 0.313; for GGCUUAUUUUUCUUCAGUUTT against Ext1, -0.0515. For GGUGGUCUAAGUCCUGACATT against Hmx1, the z-score is -0.564.

Consider CGAAGCUGCAAAGGAGAAGTT against Igf1, for which the z-score is -0.732. Then “GGACCUAGAGGAAGUGAAATT against Apoa1”, with 2.05 (active). As to “GCUAAAAGGUAAGUACUUCTT against AB041803”, the z-score was 0.00857.

For GGCUCCACCAAAGCCUGUUTT against 2310066N05Rik, the z-score is -2.31. Regarding GCCCUAGAACUUUUGAAUUTT against Dhx15, the z-score is -1.01. Then GGCACACGGUUUUCAUUAATT against Pcdhb5, with -0.354. For GCUGUUGGUUUCUACUCACTT against Adam21 the value was 1.43 (active).

“GGAAAUGCCUUCAGAAAUUTT against Slc9a3r1”: the z-score is 0.863. In the case of GGAUAGCUGCCAACACUACTT against BC048937, the z-score was -0.0419. For GGAAAAUUGAGAUUUCUGCTT against 1110003E01Rik the value was 1.52.

Consider CCCGCUCAAGAUCCUGUUUTT against 2310011J03Rik, for which the z-score was -1.85. With CCGUAAUUGAUUCUUUACUTT against Kif3a, the z-score is 2.25 (active).

As to “GGAUAACCUUAACUUCUGATT against 2810449C13Rik”, the z-score is 2.16. As to “GCAUCCUACGCAUUAAAUCTT against Olfr146”, the z-score was -0.12.

As to GGACAAAGGUGUCAACUCCTT against Crmp1, the z-score is -0.491. Take “GCAUUUCUUUCUUGCCUUCTT against Olfr1276”: the z-score was 0.613.

Turning to GGAUUGCUGUGCCUUAUGATT against 2010004A03Rik, the z-score is 0.503. Then CCCUUGUGAUGUGGUGAAGTT against Slc25a22, with -1.58; and GGCCUUCUCUGACUUUCUGTT against D430030K24Rik, with 3.28 (active); and GGAUGCUGUAACACUUUAUTT against Bcl6, with -1.71.

For the sequence GGAAAAGGAGGUGGUACUGTT against Agc1, the z-score was 0.55.

Take “GGAGGAAAAAAAGUGAAGATT against Zfp339”: the z-score was 0.689. For GGCCUAAGGACAAUUAUUUTT against 9130022A01Rik the value was 0.222; for “GCUGAUGAAGGUGAUACGUTT against Pnma2”, 0.0302. GGUUGACAUCGACCAAUCATT against Klhl1: the z-score is 1.3 (active). For CCAGAUUGGUGAUGGUAGUTT against LOC432637 the value was 0.502. As to “GGGCAGAGUGAUGUUGUCATT against Gsdmdc1”, the z-score was -1.93. As to GCUAUAUCUAAAGCUAUUCTT against Sgpp1, the z-score is 0.574 (active). Then GCGAACGAAGCAUAAAUGGTT against Mettl1, with -0.126. For UGAAGUCUAAUCAGAGCACTT against Olfr50 the value was -2.01; for “GGUGAUAUUAUACAUUCACTT against Rnd1”, 0.43. In the case of “GGUGUCUGAAUUUGUGGCUTT against Abtb1”, the z-score is 1.65.

Consider GGCAUCUUCAAAUGACAUATT against Cic, for which the z-score was 2.45 (active).

Take CCAUUACACAAAGUUUUGCTT against Stard6: the z-score is 0.874.

Regarding CCAUCUGAUUUCUUUCCAGTT against MGC78233, the z-score was -0.642. Regarding “GUUGGUAAAGGUCCUUGCCTT against D17Wsu155e”, the z-score was -1.02.

On to “GGCAGAAGCAAUGAACUAUTT against Npm1”, for which the z-score was 3.59 (active). Then CCCACUAAGAAACAAUCUATT against Gp1ba, with 0.484. Then “GUGAUGACUGAGCUUCUAATT against Olfr1446”, with -1.51; and GCAAGAAGUAAUCAACUUUTT against Rqcd1, with 2 (active); and GAUCUUAUAUGUUGGUGGUTT against V1rc2, with -0.413.

On to GACAAAUAGUGCAGGAGGATT against 2310069N01Rik, for which the z-score is 0.444. For GGAGUCAAGUCCACAUACATT against Usp47, the z-score was -0.927 (active). For “GGUGUCUGUCAUGACCAUGTT against Tie1” the value was 2.02.

Turning to GGAGAUCGUGCAAUUCAUUTT against Rasl2-9, the z-score is -0.53. For GGACCCUGAAGGAGCUGAATT against Per2 the value was -1.32; for CCCUCAACUUUCAGAUCAGTT against Ard1, 0.611; for “GGACUACCUCACACUCUUCTT against Oprs1”, -0.235. Turning to CCUCCACUUACUUUGGGUGTT against Cic, the z-score is 1.48 (active).

Regarding CGAAAAUCAAGGGAGCUCATT against Rnf19, the z-score was -0.128.

For “GCCUCCACAUAGCUUCAACTT against 1110030H02Rik”, the z-score is 1.14. Turning to “GGACCAGGUUCACUUCCCUTT against Ovol1”, the z-score is 0.343.

Consider GGGUCCCUAAGCAUGUUCCTT against Slfn10, for which the z-score was 1.48.

Consider CCAUGCAUCUAAGUCUCGATT against Trpm3, for which the z-score is 1.35. Turning to GGAAGCAGAAUUGUAAAGATT against Bid3, the z-score is 2.41 (active).
